This note sets out measurements from PubChem BioAssay.

The experiment can be described thus: probe aLAP1 signal on lysate-treated microarray – cell lysate, small-molecule microarray, COS7 lysate, primary screen (AID 1124).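 Note: lysate comes from COS7 cells expressing LAP1 and is applied at 0.3 µg/mL; score merges spot fluorescence near 667 nm with signal-to-noise over triplicate slides.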 The settings on record: probe aLAP1, fluorescence, higher = more signal.
For `COC(=O)[C@@]1(Cc2ccc(OC)cc2)[C@@H]2[C@@H](CC(=O)[C@H]2CC(=O)C(=O)N(C)C)CN1C(=O)c1ccccc1`, the composite z-score turned out to be 0.505.
`COC(=O)C(CC#Cc1ccc2c(c1)[C@]1(C(=O)N2)[C@H](C(=O)N2CCCCCCC2)[C@H]2C(=O)O[C@H](c3ccccc3)[C@H](c3ccccc3)N2[C@@H]1c1ccc(OCCO)cc1)C(=O)OC` registered a composite z-score of 0.497.
`COc1ccc(CCNC(=O)[C@@]2(c3ccc([N+](=O)[O-])cc3)CC(=O)N(C3CCCCC3)[C@@H]2c2ccc(CO)cc2I)cc1` yielded a composite z-score of 0.89.
Then `COc1c(C)cc(-c2cc3c(c(CCc4ccccc4)n2)[Si](C(C)C)(C(C)C)O[C@H]3c2ccccc2)cc1C`, with -0.153; and `CCCCC(=C=CC[C@@H](O)c1ccccc1OCCO)C[C@@H](O)c1ccccn1`, with 0.137; and `[N-]=[N+]=NCc1ccccc1C[C@]1(C(=O)N2CCCCC2)COC(c2ccc(OCCCO)cc2)=N1`, with -0.44.
`COc1cccc(C)c1NC(=O)O[C@H]1[C@H](OC(=O)Nc2ccccc2-c2ccccc2)[C@@H](OC(=O)Nc2ccccc2-c2ccccc2)[C@@H](OC)O[C@@H]1CO` returned a composite z-score of 0.762.
Then `O=C1C2C=CC(C(O)c3ccccn3)N(Nc3ccc([N+](=O)[O-])cc3)C2C(=O)N1c1ccccc1` (stereo unspecified), with 1.85.
Next, `CCOC(=O)C1=C[C@@H](C(C)(C)C)N(S(=O)(=O)c2ccc(C)cc2)[C@H]1c1ccc(OC)cc1`: 0.315; `O=C1NC(=O)C2C1C=CC(C(O)C(c1ccccc1)c1ccccc1)N2Nc1ccccn1` (stereo unspecified): 0.754.
Next, `CCCCCCc1nc(-c2ccc(OC)nc2)c(C)c2c1[Si](C(C)C)(C(C)C)OC2`: -0.459; `CC(C)Cc1ccc(CN2CC[C@@H](NC(=O)c3ccccc3)C2)cc1`: -0.0172; `COCCOC(=O)N1C(=O)[C@@]2(c3cc(C#CC4=CCCCC4)ccc31)[C@H](c1ccc(O)cc1)N1[C@H](c3ccccc3)[C@H](c3ccccc3)OC(=O)[C@H]1[C@@H]2C(=O)N1CCc2cc(OC)c(OC)cc2C1`: 0.743.
The compound `Cc1ccc(S(=O)(=O)N2[C@@H](c3ccccc3)C(C(=O)O)=CC[C@H]2c2ccc(F)cc2)cc1` had a composite z-score of 1.72.
For `COc1ccc([Si](C)(C)[C@H]2[C@H](CC(=O)N3CCC[C@H]3CO)O[C@@]3(C(=O)N(Cc4cccc(N5CCCCC5=O)c4)c4ccccc43)[C@@H]2C)cc1`, the composite z-score was determined as 0.648.
Then `[N-]=[N+]=Nc1ccccc1C[C@@]1(C(=O)NCc2ccccc2)N=C(c2ccc(OCCCO)cc2)O[C@@H]1c1ccccc1`, with 0.692; and `[N-]=[N+]=NCc1ccccc1[C@H]1OC(c2ccc(OCCCO)cc2)=N[C@@]1(CCS(=O)(=O)c1ccccc1)C(=O)O`, with 0.0621; and `CCOC(=O)C[C@H]1[C@H](OC(=O)c2cc3ccccc3oc2=O)[C@@H](NC(=O)Cc2ccc(OC)cc2)c2cc(OCCCO)ccc2N1C(=O)Cc1ccc(OC)cc1`, with -0.0915.
Take `C=C(C(=O)CC[C@@H](OC(=O)c1ccccc1-c1ccccc1C(=O)O)c1cccc(OCCO)c1)C(C)C`: the composite z-score stood at 1.2.
Then `COC(=O)[C@@]1(Cc2ccc(F)cc2)[C@@H]2C(=CC(=O)[C@H]2CC(=O)C(=O)N2CCCC2)CN1C(=O)c1ccccc1`, with 0.805.
Next, `CC(C)(C)OC(=O)CC[C@]1(C(N)=O)N=C(c2ccc(OCCCO)cc2)O[C@H]1c1ccccc1N=[N+]=[N-]`: 0.242; `COc1ccc([Si](C)(C)[C@@H]2[C@@H](CC(=O)N3CCC[C@H]3CO)O[C@]3(C(=O)N(Cc4cccc(N5C(=O)c6cccc7cccc5c67)c4)c4ccccc43)[C@H]2C)cc1`: 0.104.
Next, `COC(=O)C(CC#Cc1ccc2c(c1)[C@]1(C(=O)N2)[C@H](c2ccccc2OCCO)N2[C@H](c3ccccc3)[C@H](c3ccccc3)OC(=O)[C@H]2[C@@H]1C(=O)N1CCN(c2ncccn2)CC1)C(=O)OC`: 0.309; `COc1ccc(C(=O)Nc2ccc(CN3C(=O)[C@]4(O[C@H](CC(=O)N(CCO)Cc5ccccc5)[C@@H]([Si](C)(C)c5ccc(OC)cc5)[C@@H]4C)c4ccccc43)cc2)cc1`: 1.62.
On to `COCCOC(=O)N1C(=O)[C@@]2(c3cc(C#CCCO)ccc31)[C@H](c1ccc(O)cc1)N1[C@H](c3ccccc3)[C@H](c3ccccc3)OC(=O)[C@H]1[C@@H]2C(=O)NC[C@H](O)c1ccccc1`, for which the composite z-score stood at 1.08.
`COc1ccc(NN2C(C(O)c3ccccc3)C=CC3C(=O)N(C4CCCCC4)C(=O)C32)cc1` (stereo unspecified) gave a composite z-score of 0.4.
Then `COc1ccc([Si](C)(C)[C@H]2[C@H](CC(=O)N(CCO)Cc3ccccc3)O[C@@]3(C(=O)N(Cc4ccc(N5C(=O)c6cccc7cccc5c67)cc4)c4ccccc43)[C@@H]2C)cc1`, with 0.801; and `COc1ccc([Si](C)(C)[C@H]2[C@H](CC(=O)N3CCC[C@H]3CO)O[C@@]3(C(=O)N(C)c4c(Br)cc(C)cc43)[C@@H]2C)cc1`, with 0.548.
Then `COCCOC(=O)N1C(=O)[C@@]2(c3cc(C#CCCO)ccc31)[C@H](C(=O)N1CCN(c3ncccn3)CC1)[C@H]1C(=O)O[C@H](c3ccccc3)[C@H](c3ccccc3)N1[C@@H]2c1ccc(OCCO)cc1`, with 0.419.
Next, `COc1ccc([Si](C)(C)[C@H]2[C@H](CCO)O[C@@]3(C(=O)N(Cc4ccccc4)c4ccc(NC(=O)[C@H](C)O)cc43)[C@@H]2C)cc1`: -0.298; `COc1cc(CO)cc(I)c1O[C@H]1C=C(C(=O)NCCO)C[C@@H](N(CCN2CCOCC2)C(=O)C2CCCO2)[C@@H]1O` (stereo partly specified): -0.0581; `O=C(c1ccccc1)N1Cc2ccccc2C[C@@]2(N=C(c3ccc(OCCCO)cc3)O[C@H]2c2ccccc2)C1=O`: 0.548.
Turning to `COCCCNC(=O)[C@@]1(Cc2ccccc2I)c2ccccc2C(=O)N(Cc2ccccc2OC)[C@H]1c1ccc(CO)cc1`, the composite z-score was -0.143.
`CN(C)C(=O)[C@]1(CCS(=O)(=O)c2ccccc2)N=C(c2ccc(OCCCO)cc2)O[C@@H]1c1ccccc1CN=[N+]=[N-]`: the composite z-score is 0.766.
Next, `C=CCC(OC(C)=O)[C@@H]1[C@@H](N(Cc2ccc(-c3ccccc3)cc2)C(=O)Cc2ccc(OC)cc2)c2cc(OCCCO)ccc2N1C(=O)c1ccc2ccccc2c1` (stereo partly specified): 0.165; `COc1cccc(C)c1NC(=O)O[C@H]1[C@H](OC(=O)Nc2ccccc2)[C@@H](OC(=O)Nc2ccccc2)[C@@H](OC)O[C@@H]1CO`: 0.665.
